# Only some compounds are listed: those with a hit (about 9.9% of all), similar ones and a draw of the others.
# SW480 rereplic: A quantitative high throughput screen for small molecules that induce DNA re-replication in SW480 colon adenocarcinoma cells | AID 624297, 2012 | actives 1.8% (n = 340,000) | Potency, µM (doses to about 46.1 µM), for the others: at the top dose re-replication activation, most hits filed as activators | SW480 DNA re-replication, Hoechst DNA content imaging, 48 h; note: potency is the fitted concentration of half-maximal effect; % of control where 0% means no effect; nearly all actives have a fitted effect of over 55% in size
#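 Compounds, transferred as 23 nL by pin tool, were incubated with cells for 48 hr; DNA content per nucleus was then quantified by Hoechst staining and fluorescence plate imaging.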
# KB-3-1 cytotox: qHTS assay for MDR1-selective chemotherapeutics: Primary screen using the parental adenocarcinoma cell KB-3-1 | Potency, µM (doses to about 46.1 µM), hits mostly cytotoxic | KB-3-1 viability, CellTiter-Glo ATP luminescence, 72 h | actives 1.4% (n = 400,000); note: potency is the fitted concentration of half-maximal effect; % is set by controls: 0 for no effect and ±100 for the full control effect; nearly all actives have a fitted effect of over 60% in size
#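 KB-3-1 parental drug-naive adenocarcinoma cells in DMEM/10% FBS, incubated 72 h at 37 C with pin-transferred compounds across a concentration series. Viability by CellTiter-Glo luminescence; concentration-response curves fitted after normalization.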
# KB-V1 cytotox: qHTS assay for MDR1-selective chemotherapeutics: Primary screen using the drug-selected MDR subline cells KB-V1; KB-V1 MDR cells viability, CellTiter-Glo, 72 h; AID 1347076, 2019; Potency, µM (titrated, usually from 46.1 µM), hits mostly cytotoxic; actives 3.4% (n = 400,000); note: potency is the fitted concentration of half-maximal effect; % is set by controls: 0 for no effect and ±100 for the full control effect; nearly all actives have a fitted effect of over 60% in size
#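 KB-V1, DMEM (no phenol red) + 10% FBS; cpd pin-transferred, titration series; 72 h, 37 degrees C; CellTiter-Glo, luminescence. Data normalized, curve-fit.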
# MCF10A rereplic: A quantitative high throughput screen for small molecules that induce DNA re-replication in MCF 10a normal breast cells; MCF 10A DNA re-replication, Hoechst nuclear intensity, 48 h; Potency, µM (doses to about 46.1 µM), for inactives: at the highest dose activity, positive = re-replication, actives largely listed as activators; actives 2.9% (n = 350,000); note: potency is the fitted concentration of half-maximal effect; % of control where 0% means no effect; nearly all actives have a fitted effect of over 50% in size
# IL1B secr inh: qHTS for Inhibitors of Inflammasome Signaling: IL-1-beta AlphaLISA Primary Screen. THP-1 LPS/ATP IL-1B secretion, AlphaLISA, 16 h; stronger effect = lower value. activity change, % at 57.5 µM. actives 4.7% (n = 360,000). AID 743279, 2014; in the data active = activity change below about -50%; inconclusive = mostly about -30% to -49%; note: % is set by controls: 0 for no effect and ±100 for the full control effect
#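 Secreted IL-1B measured by AlphaLISA bead assay after 16 h compound exposure of THP-1 cells; compounds (final up to 57.5 uM) added 1 h before LPS (250 ng/mL) and ATP (1.25 mM) stimulation; lower signal means less secretion.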
# Active calls of the source: *; i = inactive; ? = inconclusive; / = no result given; ! = not confirmed by another sample; [ ] = another dose, or the depositor's remark. Unless noted, calls come from the whole dose curve; as a rule, active = well fitted curve in the direction sought with a large enough effect; inconclusive = small, poorly fitted or top-dose-only effect, or another doubt; inactive = no such curve, though single readings can be large; an effect the other way counts as inactive or inconclusive.
SMILES,SW480 rereplic,KB-3-1 cytotox,KB-V1 cytotox,MCF10A rereplic,IL1B secr inh
CCOC(=O)N/N=C\c1ccc([N+](=O)[O-])o1,-1.0%,i,?,-5.1%,36.8
CCNC(=O)C1(C)CCCN(C(=O)c2ccc3c(c2)C(C)(C)CCC3(C)C)C1 (stereo not given),/,i,i,/,41.2
COCCNc1nc(NCc2cc(-c3ccc(OC)cc3)no2)c2sccc2n1,/,?,18.4µM*,/,?
COc1ccc(N=Cc2sc3ccccc3c2Cl)cc1,?,i,i,-12.6%,-7.0
Cc1nc(N2CCC(C)CC2)c2c(C)c(C(=O)Nc3ccc4c(c3)OCCO4)sc2n1,-4.8%,i,i,4.6%,?
CCOC(=O)N1CCC(N(CCN(C)C)C(=S)Nc2ccccc2OCC)CC1,2.5%,i,?,4.5%,-8.2
O=C(OCC(=O)N1CCCCCC1)c1ccc(S(=O)(=O)N2CCOCC2)cc1,-18.4%,i,i,5.3%,0.0
Cc1ccc(/C=N/NC(=O)c2ccc(NC(=O)c3ccccc3Cl)cc2)o1,-0.3%,?,i,-8.9%,-70.7*
C#CCOc1ccccc1C(N)=O,-11.6%,i,i,0.6%,16.5
COC(=O)C(c1ccccc1Cl)N1CCc2sccc2C1 (stereo not given),4.8%,/,/,10.6%,/
Oc1c(C(Nc2nc3ccccc3s2)c2ccco2)ccc2cccnc12 (stereo not given),?,i,?,?,-99.2*
Cc1cc(N/N=C/c2ccccc2F)nc(NCc2ccccc2)n1,-6.8%,i,i,6.0%,-4.0
Cc1ccc(N=C2NC(=O)/C(=C/c3cccs3)S2)cc1C,-0.9%,i,?,16.4µM*,-5.8
OC(CNCC(c1ccc(Cl)cc1Cl)c1c[nH]c2ccccc12)c1ccccc1 (stereo not given),9.4%,i,23.1µM*,?,-103.4*
N=c1sccn1CC(=O)Nc1ccccc1Sc1ccccc1,8.1%,i,i,-4.1%,-54.8*
O=C1[C@H]2[C@@H](c3ccc(F)cc3)N3C(=O)N(c4cccc(Cl)c4)C(=O)[C@@]3(Cc3ccc(Cl)cc3)[C@H]2C(=O)N1C1CCCCC1,6.0%,i,i,-1.3%,-22.9
NC(Cc1ccc(Cl)cc1)c1csc(Nc2nccc(C(F)(F)F)n2)n1 (stereo not given),/,?,?,/,-56.0*
O=C(NC1=NCCS1)c1cc(-c2cccs2)nc2ccccc12,6.5%,i,i,20.0%,-64.4*
CN(C(=O)c1cccc(NC(=O)Cc2cccc(NC(=O)C3CCN(C(=O)c4ccccc4)CC3)c2)c1)C1CC1,-4.6%,i,i,-7.7%,-14.9
S=C(Nc1ccccc1)Nc1ccc(OCc2ccc(Cl)cc2Cl)cc1,?,i,i,i[0.0737 µM],-2.4
O=C(NCCN1C(=O)S/C(=C\c2ccccc2)C1=O)C1CCN(S(=O)(=O)c2cccs2)CC1,-1.5%,i,?,?,-1.3
COc1ccc(CC(=O)NCCc2csc(-c3ccc(Cl)cc3)n2)cc1,/,i,0.92µM*,/,/
COc1ccc(C(=O)CSc2[nH]c(=O)cc(C(F)(F)F)c2C#N)cc1,?,?,i,18.4µM*,3.5
N#Cc1c(-c2ccc(F)cc2)cc(-c2cccs2)nc1SCC(=O)O,?,i,i,23.1µM*,8.1
Cc1ccc(C2(c3ccccc3)NC(=O)N(CC(=O)NCc3ccccc3)C2=O)cc1C (stereo not given),2.4%,?,i,-1.6%,?
SMILES,SW480 rereplic,KB-3-1 cytotox,KB-V1 cytotox,MCF10A rereplic,IL1B secr inh
COc1ccc(NC(=O)c2cnc[nH]2)cc1,/,?,i,/,/
CCCC(=O)NC(c1ccc(N(C)C)cc1)c1c(O)ccc2ccccc12 (stereo not given),-2.3%,i,14.6µM*,-1.0%,-5.7
O=C1CC(N2CCCCCC2)C(=O)N1c1ccc2c(c1)OCO2 (stereo not given),-0.6%,i,i,14.6µM*,-6.0
Cc1ccccc1N1CC(C(=O)Nc2ccc(S(=O)(=O)N3CCCCC3)cc2)CC1=O (stereo not given),10.2%,i,i,9.3%,-4.4
CCOc1ccccc1NC(=O)c1cc(-c2ccccn2)nc2ccccc12,?,18.4µM*,?,?,?
CC(Cl)C(=O)NNC(=O)CNS(=O)(=O)c1ccccc1 (stereo not given),-41.5%,i,i,1.6%,0.3
Cc1cccc2cc(C#N)c(NCCCNS(=O)(=O)c3ccc(Cl)cc3)nc12,16.4µM*,?,9.2µM*,?,-24.5
CC(=O)Nc1ccc(S(=O)(=O)N(C)c2ccccc2)cc1,-1.9%,?,?,-6.3%,21.4
Oc1c(C(c2ccc(Cl)cc2)N2CCC3(CC2)OCCO3)sc2nc(-c3ccco3)nn12 (stereo not given),/,i,i,/,/
CCOC(=O)C1CCCN(C(=O)c2cc(COc3ccc(C)nc3)on2)C1 (stereo not given),?,i,16.4µM*,-1.1%,i
CCCCC(=O)NC(c1ccc(OC)c(OC)c1)c1c(O)ccc2ccccc12 (stereo not given),-4.7%,i,14.6µM*,3.2%,-5.3
O=C(CN1CCN(C(c2ccccc2)c2ccccc2)CC1)NC(=O)NCc1ccco1,?,i,2.31µM*,5.1%,-5.9
O=C(CCl)NCc1cc(-c2ccc(Cl)cc2)no1,?,?,?,?,-75.1*
CCc1nc2c(OCC(=O)C(C)(C)C)cccn2c1N(C)C(=O)COc1ccccc1,/,i,i,/,4.8
Cc1ccc(C(=O)NNc2c3ccccc3nc3ccccc23)cc1,2.0%,?,i,8.5%,-97.9*
CC1(C)CC(=O)C2=C(C1)OC1=C(C(=O)CC(C)(C)C1)C2c1ccc(O)cc1O,3.16µM*,i,i,?,-104.4*
COCCNC(=O)C1(C)CCN(C(=O)c2ccc(OC)c(F)c2)C1 (stereo not given),/,i,i,/,42.4
COc1cc(CN2CCc3ccccc3C2)ccc1O,?,2.91µM*,13µM*,?,-90.1*
CCc1nnc(NC(=O)CN2CCN(c3nc(-c4ccccc4)cs3)CC2)s1,?,i,20.6µM*,?,2.3
O=C(Nc1cnccn1)Nc1ccccc1Cl,9.7%,?,9.2µM*,-2.2%,0.0
Cc1ccc(-c2ccc(=O)n(CC(=O)NC(C)c3ccccc3)n2)cc1 (stereo not given),/,i,i,/,/
